# Measured values from the supplement of paper PMC10849652.
# About 8,800 targets were measured; listed, in parts, are those with a hit and a random draw of the rest. About 0.5% of all pairs of compound and target were hits. Unmarked numbers belong to inactive results.
# Tests used:
# Experiment in all cases: log2 fold change, soluble protein after heating vs DMSO (PISA); higher = thermal stabilisation; K562 lysate, 10 uM; active = over 0.2 and 3.5 SD of the protein, either way, in both replicates (recomputed)
# [1] = compound: Cc1cn(-c2cc(NC(=O)c3ccc(C)c(Nc4nccc(-c5cccnc5)n4)c3)cc(C(F)(F)F)c2)cn1 [nilotinib]
# Procedure, shortened: (§1)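 Log-two fold change in thermal stability relative to solvent controls is reported from duplicates. For each sample, crude K562 extract from dounce-homogenised pellets in PBS pH 7.4 with 1 mM MgCl2, at 1 mg/mL protein, was treated with 10 μM compound for 30 min. Aliquots heated for 3 min across 48°C-58°C were pooled, brought to 0.5% NP-40 at 4°C and cleared at 21,000xg for 90 min. The supernatant was quantified by TMTpro 16plex LC-MS/MS with channel sums equalised.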
# [2] = compound: Cc1nc(Nc2n[nH]c3c2CN(C(=O)N[C@H](CN(C)C)c2ccccc2)C3(C)C)c2sccc2n1
# Procedure, shortened: as §1
# [3] = compound: Cc1nc(Nc2ncc(C(=O)Nc3c(C)cccc3Cl)s2)cc(N2CCN(CCO)CC2)n1 [dasatinib]
# Procedure, shortened: as §1
# [4] = compound: Cc1ncc(-c2ccnc(Nc3ccc(S(C)(=O)=O)cc3)n2)n1C(C)C
# Procedure, shortened: as §1
# [5] = compound: Cn1cc(-c2ccc3c(c2)CCN3C(=O)Cc2cccc(C(F)(F)F)c2)c2c(N)ncnc21
# Procedure, shortened: as §1
# [6] = compound: Cn1cncc1[C@@](N)(c1ccc(Cl)cc1)c1ccc2c(c1)c(-c1cccc(Cl)c1)cc(=O)n2C [tipifarnib]
# Procedure, shortened: as §1
# [7] = compound: NC(=O)c1cnc(N[C@@H]2CCCC[C@@H]2N)nc1Nc1cccc(-n2nccn2)c1
# Procedure, shortened: as §1
# [8] = compound: NC1(c2ccc(-c3nc4ccn5c(=O)[nH]nc5c4cc3-c3ccccc3)cc2)CCC1
# Procedure, shortened: as §1
# [9] = compound: NCC(=O)Nc1ccc(-n2nc(C(F)(F)F)cc2-c2ccc3c(ccc4ccccc43)c2)cc1
# Procedure, shortened: as §1
# [10] = compound: O=C(CCCCCCC(=O)Nc1ccccc1)NO [vorinostat]
# Procedure, shortened: as §1
# [11] = compound: O=C(O)c1ccc2c(c1)nc(Nc1cccc(Cl)c1)c1ccncc12 [silmitasertib]
# Procedure, shortened: as §1
# [12] = compound: c1cn2cc(-c3ccc4cn[nH]c4c3)nc(Nc3ccc(N4CCOCC4)cc3)c2n1 [entospletinib]
# Procedure, shortened: as §1
# [13] = compound: Cn1cc(CNCC2CCN(c3ncc(C(=O)NO)cn3)CC2)c2ccccc21 [quisinostat]
# Procedure, shortened: as §1
# [14] = compound: NC(=O)Nc1cc(-c2cccc(F)c2)sc1C(=O)N[C@H]1CCCNC1
# Procedure, shortened: as §1
# [15] = compound: O=C1NC(=O)C(c2cnc3ccccn23)=C1c1cn2c3c(cc(F)cc13)CN(C(=O)N1CCCCC1)CC2
# Procedure, shortened: as §1
# UniProt Q07954, sequence (Q07954 whole entry, looked up): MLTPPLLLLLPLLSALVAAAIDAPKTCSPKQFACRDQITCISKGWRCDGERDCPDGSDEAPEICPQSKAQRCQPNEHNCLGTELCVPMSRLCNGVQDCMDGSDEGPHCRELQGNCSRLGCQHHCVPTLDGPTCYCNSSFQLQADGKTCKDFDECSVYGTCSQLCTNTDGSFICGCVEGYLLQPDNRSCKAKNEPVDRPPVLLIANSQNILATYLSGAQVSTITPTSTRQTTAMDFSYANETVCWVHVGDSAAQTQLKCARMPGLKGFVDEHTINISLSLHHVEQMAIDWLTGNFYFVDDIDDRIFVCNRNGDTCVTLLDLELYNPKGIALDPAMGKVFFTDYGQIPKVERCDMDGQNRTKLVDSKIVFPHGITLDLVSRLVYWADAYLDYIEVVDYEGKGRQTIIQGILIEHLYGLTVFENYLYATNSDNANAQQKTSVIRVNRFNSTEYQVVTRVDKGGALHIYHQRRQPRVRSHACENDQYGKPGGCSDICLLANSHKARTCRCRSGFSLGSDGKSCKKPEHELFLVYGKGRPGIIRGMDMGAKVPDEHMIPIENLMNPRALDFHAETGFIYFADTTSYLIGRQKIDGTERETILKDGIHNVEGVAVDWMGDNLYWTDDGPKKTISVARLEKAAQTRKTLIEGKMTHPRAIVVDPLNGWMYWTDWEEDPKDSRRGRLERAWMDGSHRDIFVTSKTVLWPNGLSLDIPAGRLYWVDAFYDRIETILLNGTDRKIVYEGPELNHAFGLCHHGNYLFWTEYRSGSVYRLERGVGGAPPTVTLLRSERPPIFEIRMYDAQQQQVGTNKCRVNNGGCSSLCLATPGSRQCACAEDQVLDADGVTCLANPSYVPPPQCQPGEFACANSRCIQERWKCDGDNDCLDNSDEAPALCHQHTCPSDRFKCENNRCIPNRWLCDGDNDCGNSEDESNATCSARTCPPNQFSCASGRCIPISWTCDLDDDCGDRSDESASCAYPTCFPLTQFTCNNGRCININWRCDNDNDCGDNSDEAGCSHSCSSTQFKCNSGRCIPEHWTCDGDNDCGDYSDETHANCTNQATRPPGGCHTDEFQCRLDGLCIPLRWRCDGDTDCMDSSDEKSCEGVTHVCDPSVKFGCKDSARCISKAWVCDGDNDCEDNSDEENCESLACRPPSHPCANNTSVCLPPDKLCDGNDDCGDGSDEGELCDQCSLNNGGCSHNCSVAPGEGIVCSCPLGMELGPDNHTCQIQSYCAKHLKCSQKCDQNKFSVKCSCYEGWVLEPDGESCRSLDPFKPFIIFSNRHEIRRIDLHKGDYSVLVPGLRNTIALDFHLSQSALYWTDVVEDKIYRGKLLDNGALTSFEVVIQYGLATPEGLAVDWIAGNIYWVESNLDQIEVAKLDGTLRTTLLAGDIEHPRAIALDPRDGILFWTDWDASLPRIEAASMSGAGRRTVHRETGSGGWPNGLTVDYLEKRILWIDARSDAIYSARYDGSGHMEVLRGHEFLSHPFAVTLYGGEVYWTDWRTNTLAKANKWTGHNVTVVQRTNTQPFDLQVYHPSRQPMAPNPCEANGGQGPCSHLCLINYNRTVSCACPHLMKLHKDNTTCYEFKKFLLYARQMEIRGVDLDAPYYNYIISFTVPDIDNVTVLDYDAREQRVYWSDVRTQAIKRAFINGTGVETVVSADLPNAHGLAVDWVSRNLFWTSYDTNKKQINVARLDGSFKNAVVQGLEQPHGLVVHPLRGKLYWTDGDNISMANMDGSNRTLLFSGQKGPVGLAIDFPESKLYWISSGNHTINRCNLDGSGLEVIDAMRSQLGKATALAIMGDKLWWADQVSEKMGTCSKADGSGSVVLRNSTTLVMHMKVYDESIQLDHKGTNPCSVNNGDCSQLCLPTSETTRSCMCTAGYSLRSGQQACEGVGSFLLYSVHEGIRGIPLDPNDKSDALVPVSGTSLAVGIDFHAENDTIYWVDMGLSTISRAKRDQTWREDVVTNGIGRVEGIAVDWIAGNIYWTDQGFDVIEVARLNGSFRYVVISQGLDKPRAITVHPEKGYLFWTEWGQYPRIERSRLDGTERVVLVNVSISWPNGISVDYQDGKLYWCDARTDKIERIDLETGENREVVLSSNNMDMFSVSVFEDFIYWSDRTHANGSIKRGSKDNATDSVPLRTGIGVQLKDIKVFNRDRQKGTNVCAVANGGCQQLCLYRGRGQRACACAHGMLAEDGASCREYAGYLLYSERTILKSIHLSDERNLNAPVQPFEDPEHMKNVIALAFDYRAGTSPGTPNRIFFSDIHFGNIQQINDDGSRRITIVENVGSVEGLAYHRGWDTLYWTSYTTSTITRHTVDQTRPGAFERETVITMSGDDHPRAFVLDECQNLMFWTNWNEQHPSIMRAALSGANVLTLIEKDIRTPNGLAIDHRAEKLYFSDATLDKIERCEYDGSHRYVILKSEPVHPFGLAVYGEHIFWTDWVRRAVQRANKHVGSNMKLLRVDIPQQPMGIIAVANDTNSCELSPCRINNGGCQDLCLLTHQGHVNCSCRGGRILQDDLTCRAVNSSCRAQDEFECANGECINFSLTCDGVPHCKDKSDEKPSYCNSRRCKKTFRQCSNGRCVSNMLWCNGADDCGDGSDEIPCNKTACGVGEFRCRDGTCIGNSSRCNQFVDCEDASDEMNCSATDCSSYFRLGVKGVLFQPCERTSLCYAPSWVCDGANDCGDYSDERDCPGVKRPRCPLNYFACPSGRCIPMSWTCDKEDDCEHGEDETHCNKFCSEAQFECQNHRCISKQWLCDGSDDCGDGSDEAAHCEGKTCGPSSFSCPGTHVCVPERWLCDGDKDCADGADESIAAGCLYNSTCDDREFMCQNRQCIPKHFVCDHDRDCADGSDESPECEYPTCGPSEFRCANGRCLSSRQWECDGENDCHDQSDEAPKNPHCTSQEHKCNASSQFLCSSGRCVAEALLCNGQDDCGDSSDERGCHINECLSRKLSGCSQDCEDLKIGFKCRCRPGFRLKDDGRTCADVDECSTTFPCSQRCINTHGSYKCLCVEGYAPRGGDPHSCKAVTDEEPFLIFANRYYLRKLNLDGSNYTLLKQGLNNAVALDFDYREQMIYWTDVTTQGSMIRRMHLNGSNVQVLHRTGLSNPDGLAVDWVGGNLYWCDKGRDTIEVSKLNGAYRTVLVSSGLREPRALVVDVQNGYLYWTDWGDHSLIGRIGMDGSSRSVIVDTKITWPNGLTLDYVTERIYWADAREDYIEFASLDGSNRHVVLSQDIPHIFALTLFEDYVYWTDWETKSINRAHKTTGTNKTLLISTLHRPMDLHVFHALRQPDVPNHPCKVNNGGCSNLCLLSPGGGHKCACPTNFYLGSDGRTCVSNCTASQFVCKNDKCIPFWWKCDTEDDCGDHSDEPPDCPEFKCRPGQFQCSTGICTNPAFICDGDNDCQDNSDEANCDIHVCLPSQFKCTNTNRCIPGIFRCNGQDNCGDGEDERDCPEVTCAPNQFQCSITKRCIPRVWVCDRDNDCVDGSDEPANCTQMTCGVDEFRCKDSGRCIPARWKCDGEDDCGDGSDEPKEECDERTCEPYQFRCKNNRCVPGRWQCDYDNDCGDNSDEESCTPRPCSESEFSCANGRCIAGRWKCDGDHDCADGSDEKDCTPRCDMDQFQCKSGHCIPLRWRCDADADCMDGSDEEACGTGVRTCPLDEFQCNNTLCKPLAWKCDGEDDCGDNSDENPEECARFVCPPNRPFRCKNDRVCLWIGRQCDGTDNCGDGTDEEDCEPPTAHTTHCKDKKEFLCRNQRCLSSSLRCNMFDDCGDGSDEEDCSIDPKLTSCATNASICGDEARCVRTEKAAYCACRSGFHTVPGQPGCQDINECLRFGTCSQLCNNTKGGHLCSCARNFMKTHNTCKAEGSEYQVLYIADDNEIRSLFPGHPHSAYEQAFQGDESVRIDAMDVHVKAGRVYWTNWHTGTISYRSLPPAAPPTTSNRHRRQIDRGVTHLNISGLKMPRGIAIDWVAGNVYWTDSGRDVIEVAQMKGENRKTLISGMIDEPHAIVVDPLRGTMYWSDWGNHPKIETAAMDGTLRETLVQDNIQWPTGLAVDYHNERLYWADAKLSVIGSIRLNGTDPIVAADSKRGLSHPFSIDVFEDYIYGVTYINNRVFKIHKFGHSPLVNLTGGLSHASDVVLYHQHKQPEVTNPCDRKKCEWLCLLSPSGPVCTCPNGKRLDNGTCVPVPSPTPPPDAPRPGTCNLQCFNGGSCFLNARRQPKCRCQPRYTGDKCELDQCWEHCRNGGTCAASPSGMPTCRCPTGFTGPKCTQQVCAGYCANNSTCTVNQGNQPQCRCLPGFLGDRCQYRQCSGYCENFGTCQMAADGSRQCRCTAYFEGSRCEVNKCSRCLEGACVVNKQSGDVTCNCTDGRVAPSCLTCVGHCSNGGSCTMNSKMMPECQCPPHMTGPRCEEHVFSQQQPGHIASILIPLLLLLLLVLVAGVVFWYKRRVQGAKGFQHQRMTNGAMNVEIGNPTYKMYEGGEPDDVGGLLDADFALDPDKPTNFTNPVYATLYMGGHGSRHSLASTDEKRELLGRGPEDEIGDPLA
# UniProt P01116, sequence (P01116 whole entry, looked up): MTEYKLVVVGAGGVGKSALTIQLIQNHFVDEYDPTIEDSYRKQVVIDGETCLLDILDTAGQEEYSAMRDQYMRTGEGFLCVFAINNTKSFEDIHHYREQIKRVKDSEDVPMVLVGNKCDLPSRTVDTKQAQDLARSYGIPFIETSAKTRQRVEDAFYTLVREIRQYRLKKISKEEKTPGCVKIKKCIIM
# UniProt O15243, sequence (O15243 whole entry, looked up): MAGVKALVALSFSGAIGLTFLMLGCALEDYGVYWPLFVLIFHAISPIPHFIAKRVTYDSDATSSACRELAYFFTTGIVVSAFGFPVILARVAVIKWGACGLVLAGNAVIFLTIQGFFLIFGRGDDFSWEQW
# UniProt Q16553, sequence (Q16553 whole entry, looked up): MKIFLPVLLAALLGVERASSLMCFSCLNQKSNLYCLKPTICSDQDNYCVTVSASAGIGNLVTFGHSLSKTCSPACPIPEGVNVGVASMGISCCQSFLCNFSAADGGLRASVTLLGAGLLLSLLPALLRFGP
Target,log2 fold change [1],log2 fold change [2],log2 fold change [3],log2 fold change [4],log2 fold change [5],log2 fold change [6],log2 fold change [7],log2 fold change [8],log2 fold change [9],log2 fold change [10],log2 fold change [11],log2 fold change [12],log2 fold change [13],log2 fold change [14],log2 fold change [15]
MDM1 (UniProt Q8TC05),-0.073,-0.008,0.015,-0.149,0.056,0.006,-0.005,0.061,0.056,0.085,0.093,-0.119,,,
LRPPRC (UniProt H7C3W8),,,,,,,,,0.792,,,,,,
KRI1 (UniProt Q8N9T8),-0.099,0.02,-0.025,0,-0.014,-0.073,,0.06,0.085,-0.285 (active),-0.023,-0.07,-0.125,-0.006,-0.007
LRRC9 (UniProt Q6ZRR7),,,,,,,,,0.106,,,0.011,-0.171,-0.038,-0.034
MAPK7 (UniProt Q13164),,,,,,,0.028,0.011,,-0.102,0,0.029,-0.156,-0.044,-0.01
MAP4K4 isoform 6 (UniProt O95819),,,-0.01,,0.115,,0.021,0.083,,-0.134,0.02,0.094,,,
MRC2 (UniProt Q9UBG0),-0.001,-0.055,-0.201,0.26,0.073,0.083,,0.068,,0.346,-0.051,-0.055,-0.056,0.144,-0.171
LRP1 (UniProt Q07954),,,,,,,0.122,,0.233,,,-0.032,-0.936 (active),0.114,0.296
MEX3A (UniProt A1L020),0.026,-0.069,-0.029,-0.137,-0.084,0.211,,,-0.106,,,,,,
MRPL22 (UniProt Q9NWU5),0.04,0.017,,0.03,,-0.003,-0.073,0.081,,-0.687 (active),0.001,,0.025,-0.001,-0.007
MAN2B2 (UniProt Q9Y2E5),-0.039,-0.173,0.051,-0.004,0.011,-0.041,0.038,0.033,,0.117,-0.014,0.019,-0.033,0.04,-0.005
MAPK12 (UniProt P53778),0.082,0.048,-0.057,0.085,0.375 (active),-0.005,,-0.044,0,0.181,-0.027,-0.027,0.051,-0.015,-0.067
MARF1 (UniProt Q9Y4F3),-0.064,0.024,-0.031,0.031,-0.03,-0.062,,-0.035,0.006,-0.471 (active),0.003,0.049,-0.053,0.088,-0.045
LY6E (UniProt Q16553),-0.141,0.031,,0.056,,0.033,0.08,,0.165,,,-0.013,,,
MOCS3 (UniProt O95396),-0.008,-0.054,-0.056,0.056,-0.049,0.045,,-0.03,0.062,-0.458 (active),-0.012,0.035,-0.219,-0.054,0.053
KIF21A (UniProt H0YI78),0.067,-0.005,0.044,0.143,0.055,-0.069,0.104,0.082,,-0.113,-0.016,,,,

Target,log2 fold change [1],log2 fold change [2],log2 fold change [3],log2 fold change [4],log2 fold change [5],log2 fold change [6],log2 fold change [7],log2 fold change [8],log2 fold change [9],log2 fold change [10],log2 fold change [11],log2 fold change [12],log2 fold change [13],log2 fold change [14],log2 fold change [15]
LIMK1 (UniProt P53667),-0.315,0.008,0.4,0.031,0.146,0.102,0.118,,-0.127,,,0.027,-0.145,0.126,0.281
MAP3K4 isoform 2 (UniProt Q9Y6R4),,,,,,,,,,,,,0.009,0.112,0.034
KIF26A (UniProt Q9ULI4),0.035,-0.013,0.003,0.01,0.014,0.226,,-0.091,-0.01,-0.178,0.068,0.057,-0.092,-0.078,-0.016
KRAS isoform 2 (UniProt P01116),,,-0.029,,-0.025,,-0.046,0.036,,0.068,-0.015,-0.129,0.018,0.001,-0.045
LYN isoform 2 (UniProt P07948),0.125,0.143,0.438,0.257,0.061,-0.615,,-0.053,,-0.118,0.049,0.129,-0.111,0.748,-0.31
LRRC7 (UniProt Q96NW7),,,0.059,,-0.043,,0.069,,-0.097,,,-0.108,0.128,-0.009,-0.012
MAPK3 (UniProt H0YEX6),-0.522,0.646,,0.12,,0.097,,,,,,,,,
LEPROT (UniProt O15243),,,,,,,-0.147,0.024,,-0.641 (active),0.167,0.115,-0.089,0.092,-0.007
MAST2 (UniProt Q6P0Q8),,,0.049,,0.044,,-0.005,-0.036,0.062,-0.166,0.055,-0.189,-0.024,0.047,-0.013
MAP3K6 (UniProt O95382),0.122,-0.023,,0.006,,-0.011,,,-0.088,,,-0.043,,,
MDM2 isoform 11 (UniProt Q00987),,,,,,,,-0.195,-0.137,-0.062,0,,-0.2,-0.077,-0.039
MRPL30 isoform 2 (UniProt Q8TCC3),-0.048,-0.066,-0.038,0.047,0.03,0.052,0,0.039,,0.041,-0.023,-0.046,-0.13,-0.007,-0.012
MEGF8 (UniProt Q7Z7M0),,,-0.059,,-0.003,,,-0.073,,0.05,-0.062,-0.048,0.047,-0.073,0.02
KIF18B (UniProt Q86Y91),,,0.073,,0.076,,0.025,,,,,-0.035,-0.025,0.17,-0.098
MPP5 (UniProt Q8N3R9),0.015,-0.013,0.028,-0.069,0.009,0.142,,-0.053,0.015,0.016,-0.1,0.013,-0.052,0.002,0
